The results in this text go back to PubChem BioAssay (NCI).

The panel holds about 83,000 compounds, 20% with a hit somewhere; the sample as a whole holds those more often.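 Single-dose data. Exposure time 48 hours. Values below 10 considered active.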 Values without a mark were called inactive. Activity calls are given as the source filed them.

Common to all, as to test: NCI-60 one-dose screen, 48 h (100 = growth as untreated, 0 = no growth, -100 = all killed)
For assay [1], the system named is SK-MEL-2 melanoma. Conditions: 10 µM unless noted.
Assay [2] concerns SN12C renal. As to conditions: 10 µM unless noted.
Assay [3] deals with UO-31 renal. Conditions: 10 µM unless noted.
The subject of assay [4] is TK-10 renal. Conditions: 10 µM unless noted.
The test system of assay [5] is ACHN renal. Conditions: 10 µM unless noted.
Assay [6] concerns A498 renal. Conditions: 10 µM.
Assay [7] relates to CCRF-CEM leukemia. Conditions: 10 µM unless noted.
Assay [8] concerns CAKI-1 renal. As to conditions: 10 µM unless noted.
The test system of assay [9] is HL-60(TB) leukemia. Conditions: 10 µM unless noted.

In the case of `CCCCCC1(CCBr)C(=O)NC(=O)NC1=O`, the growth in assay [1] is 105%; in [2], 107%; in [3], 86.7%; in assay [4] it was 111%; in [5] it was 102%; in [6], 88.4%. For the same molecule, the growth in assay [7] is 102%.
With `C=C1[C@@H](C)[C@H]2[C@H](Cc3ccccc3)NC(=O)[C@]23[C@@H](O)/C=C/[C@@](C)(O)C(=O)[C@@H](C)C/C=C/[C@H]3[C@@H]1O`, the growth was 65.1% in assay [1]; 66.1% in assay [2]; 31.6% in [3]; 39.6% in assay [4]; 45.6% in assay [5]; 52.5% in assay [8]. The results for the growth in assay [9] and in assay [7] were 73.4% and 48%, respectively.
As to `O=C(c1ccccc1O)c1[nH]c(Cl)c(Cl)c1-n1c(C(=O)c2ccccc2O)cc(Cl)c1Cl`, the growth is -36.9% (active) in [1]; -14.2% (active) in [2]; -3.72% (active) in [3]; 6.68% (active) in assay [4]; -9.76% (active) in assay [5]; -11.1% (active) in assay [8]. The figures for the growth in assay [6] and in assay [7] were -33.3% (active) and 3.92% (active), respectively.
For `COc1cc(/C=C\c2cc(OC)c(OC)c(OC)c2)cc(N/C=C\C(=O)c2cc(OC)c(OC)c(OC)c2)c1OC`, the growth in [1] was 15.9%; in [2], 36.9%; in [3], 22.3%; in [4] it was 55.1%; in assay [5] it was 28.9%; in assay [6], -12.4% (active).
For the molecule `CC[C@H](C)[C@H](NC(=O)c1cccn1C)C(=O)N(C)[C@H](C[C@@H](OC(C)=O)c1nc(C(=O)N[C@@H](Cc2ccccc2)C[C@H](C)C(=O)OC)cs1)C(C)C`, the growth in assay [1] was 20.4%; in assay [2], 24.2%; in [3], 38.9%; in assay [4], 27.5%; in assay [5] it was 30%; in [6], -2.8% (active). In addition, the figures for the growth in [9] and in assay [7] were -36.7% (active) and 18.7%, respectively.
`CNCc1cccnc1`: the growth in [1] was 112%; in [2] it was 111%; in [3] it was 93.9%; in assay [4], 113%; in assay [5], 106%; in assay [8] it was 92%. Also, the growth in [6] is 104%; in assay [7] it was 96.6%.
`O=C(O)CNC(=O)C(Cl)(Cl)Cl`: the growth is 111% in [1]; 100% in [2]; 87.6% in [3]; 95.6% in assay [4]; 92.7% in assay [5]; 96.2% in [6]. For the same molecule, in assay [9], the growth was 80.8%.
Regarding `COc1ccc(/C=C\c2cc(OC)c(OC)c(OC)c2)c(NS(=O)(=O)c2ccc(Cl)cc2)c1O`, the growth in [1] is 0.0535% (active); in assay [2], 22.1%; in [3] it was 33.7%; in assay [4] it was 25.1%; in assay [5], 25.9%; in assay [6], -13% (active). For the same molecule, the growth in assay [9] was -38.8% (active); in [7], 7.81% (active).
For the molecule `COc1ccc(Nc2ccc([N+](=O)[O-])cc2[N+](=O)[O-])cc1CN(CCCl)CCCl`, the growth in assay [1] was 42.9%; in [2], 21.4%; in [3], 31.4%; in assay [4], 56.7%; in assay [5], 15.2%; in [6] it was 18.5%. The growth in assay [9] is -17.7% (active); in assay [7] it was 2.14% (active).
As to `COc1ccc(C2=N[C@@H](Cc3ccccc3)C(=O)Nc3ccsc32)cc1`, the growth is -4.24% (active) in [1]; 54.3% in [2]; 57% in assay [3]; 70.3% in [4]; 55.7% in assay [5]; 50.7% in [8]. The figures for the growth in [6] and in assay [7] were 35.8% and 32.1%, respectively.
With `COc1ccc(/C=C\c2cc(OC)c(OC)c(OC)c2)c(NS(=O)(=O)c2ccc(F)cc2)c1O`, the growth is -6.87% (active) in assay [1]; 28.1% in assay [2]; 48% in [3]; 59.3% in assay [4]; 24.4% in assay [5]; 20.8% in [8]. The growth in [7] was 17.4%.
As for `ClCCN(CCCl)c1ccc(OCc2ccccc2)cc1`, the growth in assay [1] is 114%; in assay [2], 30.8%; in assay [3], 38.6%; in assay [4], 96.3%; in assay [5], 17.7%; in assay [8] it was 11.4%. For the same molecule, the values for the growth in assay [6], in [9] and in assay [7] were 68.9%, 10.6% and 14.4%, respectively.
On to `O=C1CC2(CC3(Cl)C(Cl)=C(Cl)C2(Cl)C3(Cl)Cl)C(=O)O1` (centres undefined), for which the growth in assay [1] was 121%; in assay [2], 107%; in assay [3], 63.5%; in assay [4], 98.7%; in assay [5] it was 105%; in [6], 98.9%. The growth in assay [9] is 97.1%; in [7] it was 114%.
For the molecule `COc1cc(/C=C\c2cc(OC)c(OC)c(OC)c2)cc(NS(=O)(=O)c2cccc(Cl)c2)c1OC`, the growth is 23.5% in assay [1]; 27.7% in assay [2]; 32.1% in [3]; 63.3% in assay [4]; 16.4% in assay [5]; 11.4% in assay [8]. Further, the values for the growth in assay [9] and in assay [7] were 4.54% (active) and 9.72% (active), respectively.
For `COC(C(=O)[C@@H](O)[C@@H](C)O)[C@@H]1Cc2cc3cc(O[C@H]4C[C@@H](O[C@H]5C[C@@H](O)[C@H](O)C(C)O5)[C@H](O)C(C)O4)c(C)c(O)c3c(O)c2C(=O)[C@H]1O[C@H]1C[C@@H](O[C@H]2C[C@@H](O[C@H]3C[C@@H](O)[C@@H](O)C(C)O3)[C@@H](O)C(C)O2)[C@H](O)C(C)O1` (some centres undefined), the growth is -61.3% (active) in [1]; 7.47% (active) in assay [2]; -3.24% (active) in assay [3]; 12.1% in [4]; 0.535% (active) in assay [5]; -39.9% (active) in assay [6]. The figures for the growth in [9] and in [7] were 30.5% and 29.4%, respectively.
For the molecule `CCOC(=O)[C@@H](C)C[C@H](Cc1ccccc1)NC(=O)c1csc([C@@H](C[C@H](C(C)C)N(C)C(=O)[C@H](CC)NC(=O)[C@H]2CCCCN2C)OC(C)=O)n1`, the growth in assay [1] was 26.8%; in assay [2], 19.1%; in assay [3], 33.7%; in assay [4] it was 69.6%; in assay [5], 25.9%; in assay [6], -13.5% (active). Also, the growth in assay [9] was -26.4% (active); in assay [7], 3.51% (active).
